A selection: hits, their analogues and other compounds. The true share with any hit is near 4.1%.
HIV Env fusion: HIV envelope-mediated fusion inhibition. HeLa-JRFL Env/CEM21 cell fusion, luciferase. inhibition, % at 12.3 µM. hit rate 1.1% among 360,000;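 active = mean replicate inhibition score of at least 50 and every replicate individually at or above 50; inconclusive = only one of the two criteria met; inactive = mean below 50 and not all replicates reaching 50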
NSD2 inh: NSD2 (human) methyltransferase inhibition | hit rate 0.54% among 310,000 | inhibition, % at 12.5 µM | O96028 | NSD2 peptide methylation, AlphaScreen, 120 min | AID 743445; in the data active = inhibition above about 50%
Target sequence (O96028 whole entry, looked up): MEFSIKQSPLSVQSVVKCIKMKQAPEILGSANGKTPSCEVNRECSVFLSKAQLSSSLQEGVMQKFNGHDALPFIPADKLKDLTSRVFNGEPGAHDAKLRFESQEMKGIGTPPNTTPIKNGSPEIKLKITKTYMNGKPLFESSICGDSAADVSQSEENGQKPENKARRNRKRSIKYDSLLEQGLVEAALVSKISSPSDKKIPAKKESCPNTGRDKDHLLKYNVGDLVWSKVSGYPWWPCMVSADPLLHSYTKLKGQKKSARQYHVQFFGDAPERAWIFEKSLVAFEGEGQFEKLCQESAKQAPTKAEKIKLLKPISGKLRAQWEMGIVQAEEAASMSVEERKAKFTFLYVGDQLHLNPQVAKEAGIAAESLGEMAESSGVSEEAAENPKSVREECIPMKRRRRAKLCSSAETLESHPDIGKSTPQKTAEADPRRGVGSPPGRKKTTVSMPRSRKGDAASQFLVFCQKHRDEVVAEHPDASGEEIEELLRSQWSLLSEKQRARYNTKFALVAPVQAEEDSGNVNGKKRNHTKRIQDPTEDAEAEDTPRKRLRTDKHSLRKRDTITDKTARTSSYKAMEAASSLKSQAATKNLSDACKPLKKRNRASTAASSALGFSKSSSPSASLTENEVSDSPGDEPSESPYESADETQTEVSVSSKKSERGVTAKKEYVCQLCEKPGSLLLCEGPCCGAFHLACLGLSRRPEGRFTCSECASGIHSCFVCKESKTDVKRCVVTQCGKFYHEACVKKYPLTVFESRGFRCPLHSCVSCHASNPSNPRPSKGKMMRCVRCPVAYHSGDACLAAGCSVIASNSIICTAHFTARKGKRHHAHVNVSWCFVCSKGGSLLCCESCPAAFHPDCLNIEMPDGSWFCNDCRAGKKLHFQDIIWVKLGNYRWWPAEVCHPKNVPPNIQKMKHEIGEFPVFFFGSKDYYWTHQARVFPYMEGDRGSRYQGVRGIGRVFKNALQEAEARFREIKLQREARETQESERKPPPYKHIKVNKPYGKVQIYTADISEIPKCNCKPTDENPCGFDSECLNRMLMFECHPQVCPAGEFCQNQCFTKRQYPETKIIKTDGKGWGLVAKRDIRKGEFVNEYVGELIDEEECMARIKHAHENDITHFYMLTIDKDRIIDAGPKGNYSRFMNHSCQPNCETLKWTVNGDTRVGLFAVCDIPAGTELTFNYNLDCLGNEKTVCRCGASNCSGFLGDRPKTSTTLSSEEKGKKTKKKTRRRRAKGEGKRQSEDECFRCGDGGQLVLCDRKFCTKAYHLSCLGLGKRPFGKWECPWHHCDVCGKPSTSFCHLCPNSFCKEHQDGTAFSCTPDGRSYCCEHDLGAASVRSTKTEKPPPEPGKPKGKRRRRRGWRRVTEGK
F508del corr: CFTR F508del correction in bronchial cells; CFBE cells, YFP halide quenching; stimulated with forskolin plus potentiator P3; % fluorescence drop versus neutral controls; activity (quench increase), % at 7.58 µM; hit rate 0.36% among 350,000;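 active = mean added fluorescence quench of at least 8% versus neutral control, with both replicates also reaching 8%; inconclusive = only one of the mean or replicate conditions met; inactive = mean below 8% and not both replicates reaching 8%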;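 note: cells transiently co-express mutant CFTR-F508del with the halide-sensitive YFP; corrector assay measuring rescue of mutant channel to the surface after 24 h compound exposure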
Casp6 inh: blocks human caspase-6 cleavage activity. purified caspase-6, Z-VEID-R110 cleavage fluorescence. P55212. hit rate 0.53% among 350,000. inhibition, % at 12.5 µM;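 active = mean inhibition across replicates at least about 35%, with every replicate also reaching that limit, limit read from the data; inconclusive = only one of the two criteria met; inactive = neither criterion met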
PglD DTNB: blocks C. jejuni PglD acetyltransferase activity. AID 602405. hit rate 0.098% among 360,000. purified PglD enzyme, DTNB colorimetric CoA detection. inhibition, % at 12.5 µM; in the data active = inhibition above about 16%, passing the limit was not always enough; inconclusive = no clear call, values can overlap the other calls
ALR H2O2 inh: blocks human ALR sulfhydryl oxidase activity; AID 485317; hit rate 3.8% among 290,000; purified ALR, DTT oxidation, H2O2 HRP-luminol luminescence; inhibition, % (test concentration not listed); P55789;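 active = mean replicate inhibition above about 79%, with every replicate also reaching it, limit read from the data; inconclusive = only one of the two criteria met; inactive = mean below limit and not every replicate reaching it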
Large screens that a line does not name were inactive; ! = a repeat was not active; [ ] = another dose, or the depositor's remark.

CCCCCCC(=O)N/N=C/c1ccco1	ALR H2O2 inh 97 (no result: F508del corr, Casp6 inh, PglD DTNB)
CC(Nc1ccc(Br)cn1)c1cc(Cl)ccc1O (configuration not stated)	none (no result: HIV Env fusion, F508del corr, Casp6 inh, ALR H2O2 inh)
COc1ccccc1NS(=O)(=O)c1ccc(C)c(C(=O)N2CCN(c3ccc(O)cc3)CC2)c1	ALR H2O2 inh 99 (no result: PglD DTNB)
CC(=O)O[C@H]1C(=O)[C@@]2(C)C([C@H](OC(=O)c3ccccc3)[C@]3(O)C[C@H](OC(=O)[C@H](O)[C@@H](NC(=O)c4ccccc4)c4ccccc4)C(C)=C1C3(C)C)[C@]1(OC(C)=O)CO[C@@H]1C[C@H]2O (some centres not stated)	F508del corr 18 (no result: HIV Env fusion, NSD2 inh, ALR H2O2 inh)
Cc1cccn2c(=O)c(C=O)c(Cl)nc12	ALR H2O2 inh 98.0 (no result: PglD DTNB)
COc1cc(/C=N\NC(=O)CC(=O)NCCc2ccccc2)ccc1O	ALR H2O2 inh 99 (no result: PglD DTNB)
C[C@@H]1CN([C@H](C)CO)C(=O)c2cccc(NC(=O)NC3CCCCC3)c2O[C@@H]1CN(C)S(=O)(=O)c1cccs1	none (no result: HIV Env fusion, NSD2 inh, ALR H2O2 inh)
Clc1ccc(CSc2ccc(-c3ccco3)nn2)cc1	none (no result: PglD DTNB)
COc1ccc(S(=O)(=O)Nc2ccc3c(c2)C(=O)N([C@H](C)CO)C[C@@H](C)[C@H](CN(C)C(=O)CCC(F)(F)F)OCCCC[C@@H](C)O3)cc1	none (no result: NSD2 inh, ALR H2O2 inh)
CCc1nnc(NC(=O)c2cccc(S(=O)(=O)N(C)c3ccccc3)c2)s1	none (no result: F508del corr, Casp6 inh, PglD DTNB)
COC(=O)c1c(NC(=O)/C=C/c2ccco2)sc2c1CCC2	ALR H2O2 inh 92 (no result: F508del corr, PglD DTNB)
COc1ccc(-c2cn(CC[C@H]3CC[C@H](NS(=O)(=O)c4ccccc4C)[C@H](CO)O3)nn2)cc1	HIV Env fusion 72.8[16.7 µM] (no result: NSD2 inh, ALR H2O2 inh)
COc1ccc2c3c(n(C)c2c1)[C@H](CO)N(C(=O)CN1CCOCC1)CC31CN(Cc2ccncc2)C1	none (no result: NSD2 inh, PglD DTNB, ALR H2O2 inh)
Cc1ccc2nc(-c3ccccc3N)[nH]c2c1	none
S=c1[nH]ncn1/N=C/c1cccs1	ALR H2O2 inh 97.0
O=C(C[C@@H]1C=C[C@@H](NC(=O)c2ccc(F)cc2)[C@H](CO)O1)NCCc1ccncc1	none (no result: NSD2 inh, ALR H2O2 inh)
O=C(O)CCCN1C(=O)/C(=C\C(Cl)=C\c2ccccc2)SC1=S	ALR H2O2 inh 98
COc1cc(/C=N/Nc2ccc(F)cc2F)cc(OC)c1O	ALR H2O2 inh 99 (no result: F508del corr, Casp6 inh, PglD DTNB)
C[C@H]1CN([C@@H](C)CO)S(=O)(=O)c2ccc(-c3ccccc3)cc2O[C@H]1CN(C)Cc1ccccc1	HIV Env fusion 55[16.7 µM] (no result: NSD2 inh, Casp6 inh, PglD DTNB, ALR H2O2 inh)
Cc1c(Br)c(O)c(Br)c(O)c1/C=N/n1c(-c2ccccc2)n[nH]c1=S	ALR H2O2 inh 98 (no result: HIV Env fusion, NSD2 inh, F508del corr)
O=C(c1ccc(F)cc1)C1CCN(CCn2c(=O)[nH]c3ccccc3c2=O)CC1	HIV Env fusion 60.6! (no result: NSD2 inh)
COc1ccc(NC(=O)CSCC(=O)Nc2cc(Cl)ccc2N2CCCC2)cc1	ALR H2O2 inh 99 (no result: HIV Env fusion)
COc1ccccc1S(=O)(=O)N[C@H]1CC[C@H](CCNC(=O)C2CCC2)O[C@H]1CO	none (no result: NSD2 inh, ALR H2O2 inh)
COc1ccc(C(=O)NC(=S)N2CCN(c3ccccc3O)CC2)cc1	ALR H2O2 inh 99
O=C(C[C@@H]1C[C@@H]2c3cc(NC(=O)CC4CC4)ccc3O[C@@H]2[C@H](CO)O1)NCc1cccc(F)c1	none (no result: HIV Env fusion, NSD2 inh, ALR H2O2 inh)
CC(CNC(=O)c1ccc(OC2CCN(Cc3ccccn3)CC2)cc1)c1ccccc1 (configuration not stated)	Casp6 inh 45.3 (no result: ALR H2O2 inh)
C[C@@H]1CN([C@@H](C)CO)C(=O)c2cccc(NS(C)(=O)=O)c2O[C@H]1CN(C)S(=O)(=O)c1ccc(F)cc1	none (no result: NSD2 inh, Casp6 inh, PglD DTNB, ALR H2O2 inh)
C=CC(C)(C)c1[nH]cnc1/C=C1\NC(=O)C(C(C)C)NC1=O (configuration not stated)	F508del corr 8.5 (no result: HIV Env fusion, NSD2 inh)
CCC(=O)N1C[C@@H](C)[C@@H](OC)CN(C)C(=O)c2cc(NC(=O)c3ccc(F)cc3)ccc2OC[C@H]1C	none (no result: NSD2 inh, ALR H2O2 inh)
CO[C@@H]1CN(C)C(=O)c2cc(NC(=O)c3nc4ccccc4s3)ccc2OC[C@@H](C)N(Cc2cncnc2)C[C@H]1C	none (no result: NSD2 inh, Casp6 inh, ALR H2O2 inh)
CC(O)CNc1nc2ccccc2n1-c1ncnc2sc3c(c12)CCC3 (configuration not stated)	HIV Env fusion 60 (no result: F508del corr, Casp6 inh)
COc1cccc(/C=N/NC(=O)CC2C(=O)NN=C2C)c1O (configuration not stated)	HIV Env fusion 69.8, ALR H2O2 inh 97.0 (no result: F508del corr, Casp6 inh)
CCN(CC)c1ccc(NC(=O)C2=CC=CN3CCS(=O)(=O)N=C23)cc1	ALR H2O2 inh 99
Nc1nc(SCc2ccc(Cl)cc2Cl)ns1	ALR H2O2 inh 99 (no result: F508del corr, Casp6 inh)
Cc1cccc(C)c1OCc1nc2ccccc2[nH]1	Casp6 inh 43 (no result: F508del corr, PglD DTNB)
CCCC(=O)Nc1ccc2c(c1)OC[C@H](C)N(C(=O)CC1CC1)C[C@@H](C)[C@H](OC)CN(C)C2=O	none (no result: NSD2 inh, ALR H2O2 inh)
CCN(CC)c1ccc(NC(=O)CN2CCN(CC(=O)Nc3ccccc3OC)CC2)cc1	none (no result: ALR H2O2 inh)
C=CCn1c(C)nnc1SCC(=O)NC1CC1	HIV Env fusion 62
CCCC(=O)Nc1ccc2c(c1)OC[C@H](C)N(Cc1ccncc1)C[C@H](C)[C@H](OC)CN(C)C2=O	HIV Env fusion 63[16.7 µM] (no result: NSD2 inh, ALR H2O2 inh)
O=C1NC(=O)/C(=C\c2ccsc2)N1	none
CCOC(=O)c1ccc(NC(=O)CSCCC(=O)O)cc1	ALR H2O2 inh 99
CCS(=O)(=O)Nc1ccc2c(c1)C(=O)N(C)C[C@H](OC)[C@H](C)CN(CC1CCCC1)[C@@H](C)CO2	none (no result: NSD2 inh, Casp6 inh, ALR H2O2 inh)
CCc1ccc(/C=C2\SC(=S)N(CCC(=O)Nc3cc(C)on3)C2=O)cc1	none (no result: PglD DTNB)
CCCCn1c(CN2CCN(c3cccc(Cl)c3)CC2)nc2c1c(=O)[nH]c(=O)n2C	F508del corr 13.7 (no result: HIV Env fusion)
O=C(CN1CCCc2ccccc21)NC(=O)NCc1ccccc1	none
NNC(=O)CNC(=O)Nc1n[nH]c(=S)s1	HIV Env fusion inconclusive, Casp6 inh 61 (no result: PglD DTNB, ALR H2O2 inh)
Cc1noc(C)c1S(=O)(=O)N1CCC(C(=O)N2CCC(C)CC2)CC1	none (no result: HIV Env fusion, F508del corr, Casp6 inh)
COc1ccc(CNC(=O)CS(=O)Cc2nc(-c3ccc(C)cc3)oc2C)cc1 (configuration not stated)	ALR H2O2 inh 99 (no result: NSD2 inh)
Cc1nc2ccc(-c3ccccc3)cc2o1	ALR H2O2 inh 96 (no result: HIV Env fusion, F508del corr, Casp6 inh)
C[C@@H]1CN([C@H](C)CO)C(=O)c2cc(N(C)C)ccc2O[C@@H](C)CCCCO[C@@H]1CN(C)C(=O)c1ccncc1	none (no result: NSD2 inh, ALR H2O2 inh)
CO[C@H]1CN(C)C(=O)c2ccc(NC(=O)C3CC3)cc2OC[C@@H](C)N(C(=O)c2ccccc2F)C[C@H]1C	none (no result: NSD2 inh, ALR H2O2 inh)
CCOC(=O)c1csc(NC(=O)CSc2nnnn2CC)n1	ALR H2O2 inh 99 (no result: HIV Env fusion, F508del corr, Casp6 inh)
C[C@H](CO)N1C[C@H](C)[C@H](CN(C)C(=O)Nc2ccc3c(c2)OCO3)OCCCC[C@H](C)Oc2ccc(NC(=O)NC3CCCCC3)cc2C1=O	none (no result: NSD2 inh, Casp6 inh, ALR H2O2 inh)
